# Experimental data reported in the supplement of paper PMC10849652.
# The full data set covers some 8,800 targets. This sample favours those with a hit. About 0.5% of all pairs of compound and target were hits. Values without a mark were called inactive.
# Tests used:
# Assay in all cases: log2 fold change, soluble protein after heating vs DMSO (PISA); higher = thermal stabilisation; K562 lysate, 10 uM; active = over 0.2 and 3.5 SD of the protein, either way, in both replicates (recomputed)
# [1] = compound: C1=CC=C(C=C1)[C@H](COC2=CC3=C(C=C2)NC(=O)N3)NC(=O)C4=CC=CN(C4=O)CC5=CC(=C(C=C5)F)F
# In short: (§1)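 A 30 min treatment with 10 μM compound was applied to crude K562 extract at 1 mg/mL protein in PBS pH 7.4 with 1 mM MgCl2. Heating for 3 min spanned 48°C-58°C, after which aliquots were pooled, adjusted to 0.5% NP-40 at 4°C and spun at 21,000xg for 90 min. TMTpro 16plex LC-MS/MS of the supernatant, with channel sums equalised, gave values recorded as log-two fold change in thermal stability against solvent controls, from duplicates.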
# [2] = compound: CC1=C(SC2=C1C(=N[C@H](C3=NN=C(N32)C)CC(=O)N)C4=CC=C(C=C4)Cl)C
# In short: as §1
# [3] = compound: CC1=C2C(=CC=C1)N=C(N(C2=O)C3=CC=CC=C3C)CN4C=NC5=C(N=CN=C54)N
# In short: as §1
# [4] = compound: Cc1sc2c(c1C)C(c1ccc(Cl)cc1)=N[C@@H](CC(=O)OC(C)(C)C)c1nnc(C)n1-2
# In short: as §1
# [5] = compound: c1ccc([C@@H]2C[C@H]2NC2CCNCC2)cc1
# In short: as §1
# Sequence of UniProt O00625 (O00625 whole entry, looked up): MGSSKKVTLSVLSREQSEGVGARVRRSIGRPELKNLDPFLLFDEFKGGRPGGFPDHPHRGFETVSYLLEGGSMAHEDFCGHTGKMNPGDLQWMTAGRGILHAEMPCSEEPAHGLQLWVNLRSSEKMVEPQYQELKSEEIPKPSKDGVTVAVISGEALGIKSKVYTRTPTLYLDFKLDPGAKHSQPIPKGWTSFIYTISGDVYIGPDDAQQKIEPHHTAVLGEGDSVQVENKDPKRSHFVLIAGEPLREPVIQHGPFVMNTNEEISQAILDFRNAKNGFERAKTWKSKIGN
# Sequence of UniProt Q9BZL6 (Q9BZL6 whole entry, looked up): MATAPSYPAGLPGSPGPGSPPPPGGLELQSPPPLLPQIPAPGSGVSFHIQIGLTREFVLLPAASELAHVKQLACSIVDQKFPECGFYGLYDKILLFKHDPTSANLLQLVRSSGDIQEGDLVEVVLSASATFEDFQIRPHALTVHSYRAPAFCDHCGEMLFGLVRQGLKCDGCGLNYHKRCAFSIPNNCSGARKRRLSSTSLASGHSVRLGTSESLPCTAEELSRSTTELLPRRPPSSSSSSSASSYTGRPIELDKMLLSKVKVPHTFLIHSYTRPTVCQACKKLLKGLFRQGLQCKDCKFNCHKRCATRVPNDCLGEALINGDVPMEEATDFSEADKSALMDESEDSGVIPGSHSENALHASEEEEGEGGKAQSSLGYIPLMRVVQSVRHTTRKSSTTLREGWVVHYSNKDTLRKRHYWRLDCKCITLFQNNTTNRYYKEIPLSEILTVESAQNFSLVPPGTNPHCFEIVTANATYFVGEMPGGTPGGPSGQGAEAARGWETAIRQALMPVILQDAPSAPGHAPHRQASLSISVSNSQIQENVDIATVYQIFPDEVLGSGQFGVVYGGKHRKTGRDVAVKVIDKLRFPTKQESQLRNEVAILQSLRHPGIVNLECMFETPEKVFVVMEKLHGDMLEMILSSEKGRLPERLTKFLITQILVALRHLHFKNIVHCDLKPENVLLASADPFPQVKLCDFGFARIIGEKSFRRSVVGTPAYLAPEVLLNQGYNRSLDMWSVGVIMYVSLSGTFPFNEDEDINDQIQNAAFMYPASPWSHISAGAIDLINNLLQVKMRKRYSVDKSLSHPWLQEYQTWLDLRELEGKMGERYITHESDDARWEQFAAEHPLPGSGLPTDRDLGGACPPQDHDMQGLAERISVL
# Sequence of UniProt Q12972 (Q12972 whole entry, looked up): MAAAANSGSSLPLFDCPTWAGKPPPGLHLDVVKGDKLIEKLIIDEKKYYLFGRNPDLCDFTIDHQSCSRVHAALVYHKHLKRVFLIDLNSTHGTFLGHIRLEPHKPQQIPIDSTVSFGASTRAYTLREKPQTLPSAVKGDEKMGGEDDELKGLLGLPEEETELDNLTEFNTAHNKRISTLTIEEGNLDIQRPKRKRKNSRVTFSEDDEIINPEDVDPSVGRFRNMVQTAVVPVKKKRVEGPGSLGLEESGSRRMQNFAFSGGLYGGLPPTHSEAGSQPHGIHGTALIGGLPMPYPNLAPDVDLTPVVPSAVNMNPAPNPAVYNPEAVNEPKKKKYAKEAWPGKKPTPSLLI
# Sequence of UniProt O75334 (O75334 whole entry, looked up): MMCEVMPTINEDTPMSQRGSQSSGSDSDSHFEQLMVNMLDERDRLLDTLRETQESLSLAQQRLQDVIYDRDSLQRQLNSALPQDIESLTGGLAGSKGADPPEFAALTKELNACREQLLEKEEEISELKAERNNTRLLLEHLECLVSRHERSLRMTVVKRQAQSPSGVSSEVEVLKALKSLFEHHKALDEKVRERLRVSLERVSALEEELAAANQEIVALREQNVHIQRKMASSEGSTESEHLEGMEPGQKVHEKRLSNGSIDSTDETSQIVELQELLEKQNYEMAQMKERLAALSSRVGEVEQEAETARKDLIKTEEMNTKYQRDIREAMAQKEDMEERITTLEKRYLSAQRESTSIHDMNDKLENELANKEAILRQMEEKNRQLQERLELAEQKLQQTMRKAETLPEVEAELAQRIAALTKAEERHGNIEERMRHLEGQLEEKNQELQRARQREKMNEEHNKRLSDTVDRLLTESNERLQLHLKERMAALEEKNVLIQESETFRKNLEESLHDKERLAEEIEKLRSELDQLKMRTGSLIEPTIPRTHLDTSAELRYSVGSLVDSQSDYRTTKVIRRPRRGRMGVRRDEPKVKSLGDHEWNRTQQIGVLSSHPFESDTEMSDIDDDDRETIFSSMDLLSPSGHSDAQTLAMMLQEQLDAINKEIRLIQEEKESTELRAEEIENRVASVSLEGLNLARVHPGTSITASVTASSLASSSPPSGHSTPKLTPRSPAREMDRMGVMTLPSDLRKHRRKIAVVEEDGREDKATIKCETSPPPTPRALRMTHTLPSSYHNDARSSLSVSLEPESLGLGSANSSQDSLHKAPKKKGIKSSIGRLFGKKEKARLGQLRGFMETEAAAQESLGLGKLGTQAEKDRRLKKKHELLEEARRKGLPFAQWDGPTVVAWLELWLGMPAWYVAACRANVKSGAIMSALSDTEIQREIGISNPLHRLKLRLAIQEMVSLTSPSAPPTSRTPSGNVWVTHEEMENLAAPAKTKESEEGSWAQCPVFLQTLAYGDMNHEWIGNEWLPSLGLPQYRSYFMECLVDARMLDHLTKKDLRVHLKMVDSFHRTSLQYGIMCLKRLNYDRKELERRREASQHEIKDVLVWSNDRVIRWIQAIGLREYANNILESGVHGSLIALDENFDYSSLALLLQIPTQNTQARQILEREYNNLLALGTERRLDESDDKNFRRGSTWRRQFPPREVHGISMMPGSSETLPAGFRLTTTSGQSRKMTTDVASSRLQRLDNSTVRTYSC
# Sequence of UniProt P46019 (P46019 whole entry, looked up): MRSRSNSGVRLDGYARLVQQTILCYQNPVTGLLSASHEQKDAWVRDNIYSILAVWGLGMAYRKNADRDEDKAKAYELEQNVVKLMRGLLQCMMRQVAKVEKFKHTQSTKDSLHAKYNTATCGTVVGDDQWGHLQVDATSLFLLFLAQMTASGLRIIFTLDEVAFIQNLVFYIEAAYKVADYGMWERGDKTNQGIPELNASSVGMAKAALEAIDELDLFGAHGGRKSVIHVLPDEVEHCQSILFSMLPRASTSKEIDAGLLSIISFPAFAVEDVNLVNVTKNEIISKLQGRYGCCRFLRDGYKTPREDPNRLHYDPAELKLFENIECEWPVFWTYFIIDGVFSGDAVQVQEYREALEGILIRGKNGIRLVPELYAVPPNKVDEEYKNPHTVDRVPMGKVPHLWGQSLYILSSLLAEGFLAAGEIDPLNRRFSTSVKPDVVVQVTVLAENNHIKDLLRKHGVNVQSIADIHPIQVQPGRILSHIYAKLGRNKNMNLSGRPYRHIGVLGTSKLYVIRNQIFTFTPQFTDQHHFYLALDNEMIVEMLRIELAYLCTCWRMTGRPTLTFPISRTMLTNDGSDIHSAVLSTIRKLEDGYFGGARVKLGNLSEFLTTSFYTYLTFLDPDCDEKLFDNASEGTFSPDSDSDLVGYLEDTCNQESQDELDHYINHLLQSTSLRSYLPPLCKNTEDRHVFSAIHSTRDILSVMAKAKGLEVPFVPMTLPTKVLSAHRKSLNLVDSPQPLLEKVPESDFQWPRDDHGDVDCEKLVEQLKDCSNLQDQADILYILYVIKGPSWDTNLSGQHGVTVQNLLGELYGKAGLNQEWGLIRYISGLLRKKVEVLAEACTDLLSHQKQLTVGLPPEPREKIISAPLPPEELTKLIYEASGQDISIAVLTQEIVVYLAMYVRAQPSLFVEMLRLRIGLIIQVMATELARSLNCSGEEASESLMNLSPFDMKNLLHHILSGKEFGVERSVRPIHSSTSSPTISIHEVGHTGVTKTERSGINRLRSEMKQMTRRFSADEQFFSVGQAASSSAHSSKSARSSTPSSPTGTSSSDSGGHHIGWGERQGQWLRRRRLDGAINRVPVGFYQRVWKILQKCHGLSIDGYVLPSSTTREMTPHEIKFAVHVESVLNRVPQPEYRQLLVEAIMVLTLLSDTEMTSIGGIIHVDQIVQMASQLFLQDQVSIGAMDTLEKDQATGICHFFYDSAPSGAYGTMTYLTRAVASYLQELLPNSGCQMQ
# Sequence of UniProt Q8TAE6 (Q8TAE6 whole entry, looked up): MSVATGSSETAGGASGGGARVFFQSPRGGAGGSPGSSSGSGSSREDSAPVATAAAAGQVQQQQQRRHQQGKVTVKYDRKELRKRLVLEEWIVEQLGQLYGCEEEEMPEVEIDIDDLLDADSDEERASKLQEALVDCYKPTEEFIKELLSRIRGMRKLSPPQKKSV
# Sequence of UniProt P31323 (P31323 whole entry, looked up): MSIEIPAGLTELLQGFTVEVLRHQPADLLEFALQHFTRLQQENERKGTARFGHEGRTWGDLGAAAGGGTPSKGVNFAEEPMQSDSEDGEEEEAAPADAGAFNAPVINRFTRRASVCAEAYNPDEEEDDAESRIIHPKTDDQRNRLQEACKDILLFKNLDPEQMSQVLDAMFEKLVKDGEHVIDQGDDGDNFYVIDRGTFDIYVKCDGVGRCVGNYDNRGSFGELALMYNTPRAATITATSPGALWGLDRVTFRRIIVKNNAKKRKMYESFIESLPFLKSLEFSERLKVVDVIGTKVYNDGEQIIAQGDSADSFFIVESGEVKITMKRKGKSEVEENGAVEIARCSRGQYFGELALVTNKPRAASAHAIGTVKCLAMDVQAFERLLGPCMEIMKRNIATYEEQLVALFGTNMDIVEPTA
# Sequence of UniProt Q9Y570 (Q9Y570 whole entry, looked up): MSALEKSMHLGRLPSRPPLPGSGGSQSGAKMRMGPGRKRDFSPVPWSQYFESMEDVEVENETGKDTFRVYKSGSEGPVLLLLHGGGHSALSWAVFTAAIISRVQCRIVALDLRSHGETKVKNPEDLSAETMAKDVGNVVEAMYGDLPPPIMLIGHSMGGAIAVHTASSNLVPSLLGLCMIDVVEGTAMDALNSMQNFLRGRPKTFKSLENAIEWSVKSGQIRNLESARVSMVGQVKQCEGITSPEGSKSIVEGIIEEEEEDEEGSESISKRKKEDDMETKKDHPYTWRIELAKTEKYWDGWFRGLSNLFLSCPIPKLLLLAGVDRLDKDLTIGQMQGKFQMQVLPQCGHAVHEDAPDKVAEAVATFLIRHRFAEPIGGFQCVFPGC
Target,log2 fold change [1],log2 fold change [2],log2 fold change [3],log2 fold change [4],log2 fold change [5]
PIR (UniProt O00625),-0.013,0.017,0.026,0.009,0.06
PRRC2A (UniProt P48634),-0.047,0.003,0.001,0.017,-0.02
PRKCD (UniProt Q05655),0.003,0.022,0.028,-0.003,0.023
PHGDH (UniProt O43175),-0.014,0.017,0.047,0.046,0.052
PRKD2 isoform 3 (UniProt Q9BZL6),0.001,-0.031,0.121,0.02,0.104
PHKA2 (UniProt P46019),-0.111,0.028,0.052,0.021,0.038
PI4KA (UniProt P42356),-0.08,-0.012,0.057,-0.019,-0.018
PPME1 isoform 4 (UniProt Q9Y570),-0.004,0.013,-0.019,0.021,0.007
PRPF6 (UniProt O94906),-0.006,0.015,-0.012,-0.01,0.04
PPFIA2 (UniProt O75334),0.022,0.041,0.003,-0.016,-0.132
POLR3E (UniProt Q9NVU0),-0.031,-0.003,-0.001,-0.002,-0.012
PTP4A1 (UniProt Q93096),0.047,0.006,0.012,-0.01,0.041
PPP2R5C isoform 2 (UniProt Q13362),-0.016,0.224,0.004,-0.136,0.026
PYURF (UniProt Q96I23),0.03,0.048,0.126,0.007,-0.091
PTPN7 isoform 3 (UniProt P35236),-0.028,0.002,-0.031,0.015,-0.012
PMS1 (UniProt P54277),-0.011,-0.056,0,-0.06,-0.006
PRKAR2B (UniProt P31323),-0.028,0.018,0.011,-0.002,0.068
PPP1R8 (UniProt Q12972),0.006,0.017,0.003,0.059,-0.142
PPP2R5C isoform 5 (UniProt Q13362),-0.068,0.011,-0.02,-0.024,0.071
PIP4P2 (UniProt Q8N4L2),0.03,-0.068,-0.012,0.012,-0.106
PIK3CB (UniProt P42338),-0.066,-0.054,0.518 (active),-0.049,-0.033
PCBP2 (UniProt H3BRU6),0.166,-0.15,-0.208,0.104,-0.11
PRKDC (UniProt P78527),-0.073,-0.123,-0.064,0.028,-0.048
PPP1R14C (UniProt Q8TAE6),-0.019,0.024,0.051,-0.078,-0.147
